The source of these data is PubChem BioAssay.

Where “and” joins values, the source holds several entries; their conditions need not be identical. Identical values can stand only once. For part of these data: Entries with a potency or affinity are not part of this list. Calls of active or inactive are those of the source.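 How the source made its calls, unless noted: active means thallium flux through the channel raised or lowered by more than 3 SD from vehicle-only wells, actives on both sides; inactive means the rest.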

Experiment [1] in a line: blockers of polyQ-driven CASP3 activation – cell-based (AID 1583). The conditions noted are these: polyglutamine-induced caspase-3 activation, cell assay; stronger effect = higher value;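 tested at 10 µM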.
Experiment [2] in a line: yeast 75Q aggregation reduction – 75Q-TubU reporter (AID 1593). To be noted: Yeast 75Q polyglutamine aggregation reporter.
A short description of experiment [3]: restoration of touch response, mutant HTT neurons – whole organism, C. elegans mechanosensory neurons, N-terminal huntingtin (AID 1599). To be noted: C. elegans polyQ-huntingtin mechanosensory neurons, stronger effect = higher value.
Experiment [4] can be described thus: blockers of cytochrome c efflux from mitochondria – biochemical, purified mitochondria (AID 1603).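 Further: mouse liver mitochondria challenged with calcium chloride; signal normalized to the plate average as 100%.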 To be noted: stronger effect = lower value.
Experiment [5] is described as follows: polyglutamine aggregate formation blockers (AID 1604). The conditions noted are these: polyglutamine-induced protein aggregation inhibition assay; stronger effect = higher value; tested at 2.5 µM.
A short description of experiment [6]: glutamate transport activators, MN-1 cells, MN-1 cell line (AID 1612).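 Further: tested at 1 µM final; 0% = mean of DMSO vehicle wells on each plate; positive means more glutamate uptake than control and negative means less.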 The conditions noted are these: MN-1 motor neuron cells, stronger effect = higher value.
Experiment [7] is described as follows: 75Q-TubH aggregate inhibition, S. cerevisiae, yeast (AID 1616). The conditions noted are these: S. cerevisiae 75Q-TubH polyglutamine aggregation suppression; stronger effect = higher value.
Experiment [8] can be described thus: compounds altering viability of human ES cells (AID 493140; call rule not given here;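 further: cells exposed to compounds for four days before counting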). To be noted: human embryonic stem cell survival screen; stronger effect = higher value.
A short description of experiment [9]: signal quenchers or enhancers, Cy5 substrate/SSB – biochemical, NIH Clinical Collection, E. coli SSB, artefact control for HCV NS3 helicase inhibitor project (AID 743268; call rule not given here). The conditions noted are these: Cy5-oligo bound E. coli SSB, fluorescence interference.
For experiment [10], the system named is Hepatitis C virus NS3 helicase. Description: blockers of NS3h binding to DNA – biochemical, fluorescence polarization, NIH Clinical Collection, primary screen (AID 743270; call rule not given here). To be noted: NS3 helicase binding to Cy5-dT15 DNA, stronger effect = higher value, concentration not given here. (In general: Fluorescence polarisation rises when a labelled molecule tumbles more slowly, as on binding a larger partner.)

Experiment [11] concerns the target Single-stranded DNA-binding protein (Escherichia coli (strain K12)) (UniProt P0AGE0). The experiment can be described thus: SSB-ssDNA binding inhibitors – biochemical, fluorescence polarization, NIH Clinical Collection, counter-screen for HCV NS3 helicase inhibitor project (AID 743271; in the data active means inhibition above about 28%). The conditions noted are these: E. coli SSB-DNA binding, stronger effect = higher value, concentration not given here.

The nature of experiment [12]: compounds distorting NS3 helicase fluorescence signal – biochemical, NIH Clinical Collection, artefact control for HCV NS3 helicase inhibitor project (AID 743272; call rule not given here;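 further: HCV NS3 helicase with a Cy5 labelled single stranded DNA probe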). The conditions noted are these: fluorescence interference counterscreen, HCV NS3 helicase assay; stronger effect = lower value. A general note: Counterscreens check selectivity or assay interference.
A short description of experiment [13]: viability loss with induced miR-34 in A549 – imaging, A549 dox-inducible miR-34, nuclei and caspase counts, primary screen (AID 1347080;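 active means compounds whose cell count with miR-34 switched on is under 0.7 times the count with it off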). To be noted: A549 miR-34 inducible, Hoechst nuclei count, 48 h.
Experiment [14] is described as follows: galactose survival enhancers in mitochondrial complex I cybrids – cell-based, galactose medium, ATP luminescence, primary screen (AID 1645843;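 active means z-score of at least 1.8 in each of two replicates, scored against plate mean and spread of sample wells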;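 further: positive z means more ATP and so rescue of galactose-driven cybrid death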). To be noted: complex I mutant cybrid cells, 72 h, stronger effect = higher value.
Experiment [15] concerns R275C. Description: BK channel mutant inhibitors and activators – cell-based, U2OS BacMam, thallium flux, beta subunits, selectivity assay, profiling panel (AID 1259406).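 Further: initial slope of Thallos dye fluorescence rise after thallium is added; log ratio against the mean of 0.3% DMSO vehicle wells on the same plate.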 The conditions noted are these: U2OS BacMam BK variants, at 30 µM.
Experiment [16] relates to R275C/beta1. The description is as above. To be noted: U2OS BacMam BK variants, at 30 µM.
The subject of experiment [17] is R275C/beta2Delta. Described as above. To be noted: U2OS BacMam BK variants, at 30 µM.
The subject of experiment [18] is R275C/beta4. The experiment is described as above. The conditions noted are these: U2OS BacMam BK variants, at 30 µM.
Experiment [19] deals with R275C/Slo1WT/beta2. Described as above. To be noted: U2OS BacMam BK variants, at 30 µM.
Where [20] appears, read: stronger effect = lower value, cell number ratio, induced over uninduced.
Setting [21] is: measured here: relative caspase fold change +Dox/-Dox.
The mark [22] stands for this setting: measured here: total cells with miR-34 induction, stronger effect = lower value.
Where [23] appears, read: measured here: total cells without miR-34 induction.

Regarding `NS(=O)(=O)c1cc2c(cc1C(F)(F)F)NCNS2(=O)=O`, the figures for the inhibition in [1], in experiment [10] and in experiment [11] were -8.77%, -3.18% (inactive) and -0.48% (inactive), respectively. The molecule also had a score in [2] of 1.38. The molecule further displayed a rescue above control in [3] of -10.8. Besides, the cytochrome c release ratio in experiment [4] came to 0.95. The molecule further registered an inhibition of aggregation in experiment [5] of 91.6%. In addition, the glutamate uptake change in experiment [6] is -18.5%. For the same molecule, the aggregation suppression score in experiment [7] was found to be 1.31. The survival in experiment [8] is 23.1 (inactive). The fluorescence ratio in [9] is 1.02 (inactive); in experiment [12] it was 0.93 (inactive). The fold change in [13] (setting [20]) was 0.934 (inactive) and 0.925 (inactive) and 0.803 (inactive); in experiment [13] (setting [21]), 2.9 and 1.27 and 0.875. The cell count in experiment [13] (setting [22]) is 10100 and 9100 and 10600; in [13] (setting [23]), 10900 and 9840 and 13200. Further, in experiment [14], the z-score was 1.47 (inactive). The log fold change Tl+ flux in [15] is -0.0328 (inactive); in experiment [16], -0.0725 (inactive); in experiment [17], 0.0545 (inactive); in [18], 0.0202 (inactive); in experiment [19] it was 0.0133 (inactive).

Consider `CN(C)CCCN1c2ccccc2CCc2ccccc21`, for which, in experiment [1], the inhibition was -29.3%. This molecule also yielded a score in experiment [2] of 1.28. The rescue above control in experiment [3] is 5.01. For the same molecule, in [4], the cytochrome c release ratio is 1.3. The inhibition of aggregation in experiment [5] stood at 41%. Also, the glutamate uptake change in experiment [6] stood at 5.43%. The aggregation suppression score in experiment [7] turned out to be 1.2. Also, in experiment [8], the survival is 8.08 (inactive). Moreover, the z-score in experiment [14] was -0.9 (inactive) and -0.525 (inactive) and -0.59 (inactive). Further, the log fold change Tl+ flux in experiment [15] is 0.0455 (inactive); in experiment [16], 0.104 (inactive); in experiment [17], 0.158 (active); in experiment [18], 0.109 (inactive); in experiment [19], 0.0178 (inactive).

For `CCN(CC)CCOC(=O)C1(C2CCCCC2)CCCCC1`, the inhibition in experiment [1] is -0.16%; in experiment [10], -3.18% (inactive); in [11], 4.1% (inactive). In experiment [2], the score is 0.92. The same molecule registered a rescue above control in experiment [3] of 8.2. Also, the cytochrome c release ratio in [4] turned out to be 0.58. Moreover, the inhibition of aggregation in experiment [5] was 78.3%. For the same molecule, in experiment [6], the glutamate uptake change is -7.11%. This molecule also registered an aggregation suppression score in experiment [7] of 1.04. The survival in experiment [8] is 16.2 (inactive). The fluorescence ratio in experiment [9] is 1.01 (inactive); in [12], 0.95 (inactive). For the same molecule, the z-score in experiment [14] is -0.95 (inactive) and -0.895 (inactive) and -2.66 (inactive). The log fold change Tl+ flux in [15] is -0.00463 (inactive); in experiment [16], 0.0871 (inactive); in experiment [17], 0.0332 (inactive); in experiment [18], 0.0991 (inactive); in experiment [19], 0.00259 (inactive).

In the case of `NCC(=O)CCC(=O)O`, the fluorescence ratio in experiment [9] was 1.05 (inactive); in experiment [12], 1.02 (inactive). Also, the inhibition in experiment [10] is -2.27% (inactive); in experiment [11], -0.48% (inactive). In addition, the fold change in [13] (setting [20]) is 0.951 (inactive) and 0.95 (inactive) and 0.866 (inactive); in [13] (setting [21]) it was 1.44 and 0.654 and 2.02. Besides, the cell count in [13] (setting [22]) is 9310 and 7910 and 11200; in experiment [13] (setting [23]), 9780 and 8320 and 12900. The z-score in experiment [14] was 0.925 (inactive). The log fold change Tl+ flux is -0.000596 (inactive) in experiment [15]; -0.0231 (inactive) in experiment [16]; -0.0499 (inactive) in experiment [17]; -0.0959 (inactive) in [18]; -0.117 (active) in experiment [19].

For `CN(C)CCC[C@@]1(c2ccc(F)cc2)OCc2cc(C#N)ccc21`, the fluorescence ratio was 1.05 (inactive) in [9] and 0.96 (inactive) in experiment [12]. Further, the inhibition in experiment [10] was -1.98% (inactive); in experiment [11], 6.83% (inactive). The fold change in [13] (setting [20]) is 1.02 (inactive) and 0.891 (inactive); in experiment [13] (setting [21]), 2.21 and 1.15. Also, the cell count is 9600 and 9400 in [13] (setting [22]); 9420 and 10600 in experiment [13] (setting [23]). In addition, the z-score in experiment [14] is 0.15 (inactive) and 0.43 (inactive). Further, the log fold change Tl+ flux in experiment [15] was -0.0846 (inactive); in experiment [16], 0.0547 (inactive); in [17] it was 0.0841 (inactive); in [18], 0.0144 (inactive); in [19] it was 0.0208 (inactive).

`CCN(CC)CCNC(=O)c1ccc(N)cc1`: the inhibition in [1] was -1.81%. This molecule also showed a score in experiment [2] of 1.26. Besides, in experiment [3], the rescue above control is 9.03. Also, in [4], the cytochrome c release ratio came to 1.74. Besides, the inhibition of aggregation in [5] turned out to be 49.4%. Also, the glutamate uptake change in experiment [6] was -9.57%. This molecule showed an aggregation suppression score in [7] of 1.03. Besides, the survival in experiment [8] is 12.9 (inactive). In addition, in experiment [14], the z-score is 0.47 (inactive) and -0.57 (inactive) and 0.345 (inactive). Moreover, the log fold change Tl+ flux was 0.0572 (inactive) in [15]; -0.0679 (inactive) in experiment [16]; -0.0122 (inactive) in experiment [17]; -0.0764 (inactive) in experiment [18]; -0.03 (inactive) in [19].

Take `CCCNC(=O)NS(=O)(=O)c1ccc(Cl)cc1`: the inhibition is 10.9% in experiment [1], -2.27% (inactive) in [10] and 1.05% (inactive) in experiment [11]. The same molecule registered a score in experiment [2] of 1.66. The rescue above control in [3] was -4.58. In addition, the cytochrome c release ratio in experiment [4] stood at 1.77. Further, in [5], the inhibition of aggregation amounted to 91%. In addition, the glutamate uptake change in experiment [6] was -12.9%. Besides, the aggregation suppression score in experiment [7] worked out at 1.38. For the same molecule, in experiment [8], the survival is 13.6 (inactive). Besides, the values for the fluorescence ratio in [9] and in experiment [12] were 0.93 (inactive) and 0.96 (inactive), respectively. For the same molecule, the z-score in experiment [14] was 0.8 (inactive) and 0.135 (inactive). Also, the log fold change Tl+ flux in experiment [15] is 0.0359 (inactive); in experiment [16] it was 0.0476 (inactive); in experiment [17] it was 0.0638 (inactive); in experiment [18] it was 0.017 (inactive); in [19], -0.0244 (inactive).

On to `C[C@H](CS)C(=O)N1CCC[C@H]1C(=O)O`, for which, in experiment [1], the inhibition turned out to be 11.5%. The score in experiment [2] came out at 1.09. Besides, the rescue above control in [3] was -12.7. Further, in [4], the cytochrome c release ratio worked out at 0.82. The molecule further gave an inhibition of aggregation in experiment [5] of 37.2%. In addition, the glutamate uptake change in experiment [6] was -3.95%. The same molecule had an aggregation suppression score in [7] of 1.08. Moreover, the z-score in experiment [14] was 0.49 (inactive) and 0.465 (inactive) and -0.54 (inactive). The log fold change Tl+ flux is 0.0445 (inactive) in [15]; -0.0207 (inactive) in experiment [16]; 0.0269 (inactive) in [17]; -0.00777 (inactive) in experiment [18]; 0.0231 (inactive) in experiment [19].

Consider `CCCCC1=NC2(CCCC2)C(=O)N1Cc1ccc(-c2ccccc2-c2nn[nH]n2)cc1`, for which the fluorescence ratio is 1.06 (inactive) in experiment [9] and 1.03 (inactive) in [12]. The inhibition in [10] was -3.56% (inactive); in experiment [11] it was 3.75% (inactive). The fold change in [13] (setting [20]) was 0.939 (inactive) and 0.866 (inactive); in experiment [13] (setting [21]) it was 1.55 and 6.32. Also, the cell count in experiment [13] (setting [22]) is 7090 and 11900; in [13] (setting [23]), 7550 and 13800. For the same molecule, the z-score in experiment [14] is 1.65 (inactive). Moreover, the log fold change Tl+ flux is 0.00561 (inactive) in experiment [15]; 0.109 (active) in [16]; 0.104 (active) in experiment [17]; 0.051 (inactive) in [18]; 0.0476 (inactive) in experiment [19].

The term inhibition denotes the relative decrease from the control value, in per cent.
